Molecules are shown by their SMILES. Out of some 69,000 compounds screened, about 8,600 (12%) showed an effect of 50% or more. The sample holds strong results, similar compounds and a random draw of the others, so the mix is not that of the screen.

For this assay, the system named is Plasmodium berghei. Description: Screen against P. berghei liver stage (PbLuc), transformed with Luciferase, at 10uM. Type of assay: functional, HepG2. To be noted: tested at 10 uM.
Consider `CCS(=O)(=O)N[C@@H]1CN(Cc2cc(C)on2)C[C@@H]2CCCO[C@@H]21`, for which the INHIBITION is 21%.

As to `CN(C)Cc1ccnc(C2CCCN2Cc2ccc(F)cn2)n1` (configuration not stated), the INHIBITION was determined as 63.4%. Turning to `Nc1ncc(-c2ccc(Cl)cc2)c(C2CCCNC2)n1` (configuration not stated), the INHIBITION is on record as 31.6%. In the case of `CNc1cccc(C2CCCN(Cc3ncc[nH]3)C2)n1` (configuration not stated), the INHIBITION is listed as 15.9%. For `FC(F)(F)C1CN(Cc2cccc(-c3ccccn3)c2)CCO1` (configuration not stated) the value was 4.93%. Regarding `Cc1nc(CN(CCS(C)(=O)=O)C(C)(C)C)no1`, the INHIBITION was 12.9%.

As to `CCc1nc(NCCCn2cccn2)c2c(n1)c(C)nn2CC`, the INHIBITION came out at 64%.

Take `COc1ncnc(N)c1CNCCOc1ccccc1Cl`: the INHIBITION came out at 21.3%. Turning to `O=C(CS(=O)(=O)C1CCCC1)NC(c1ccc(F)cc1)C1CC1` (configuration not stated), the INHIBITION worked out at -32.6%. As to `Cc1nnc([C@@H]2CC[C@@H]3[C@@H](CCN3CC3CCOCC3)O2)o1`, the INHIBITION is -13.7%. To `Cc1cc(C(=O)CN(Cc2cccnc2)CC2CCCO2)c(C)[nH]1` (configuration not stated) belongs 10.7%; to `Cc1nc(CN2C[C@@H]3CN(C(=O)C4CC4)C[C@@H]3C2=O)cs1`, 42.6%. Consider `Cc1cc(NC(=O)CO)nn1-c1ccc(Cl)cc1Cl`, for which the INHIBITION was found to be 19.8%.

Regarding `Clc1cc(CN2CCCC(Cn3cncn3)C2)c2ncccc2c1` (configuration not stated), the INHIBITION is given as 76.2%. For the molecule `O=C(NCc1cccnc1N1CCCCC1)c1ccc2[nH]nnc2c1`, the INHIBITION is 17.5%. On to `COCCN1CCC(CN(C)c2nc3c(s2)c(C)nn3C)C1` (configuration not stated), for which the INHIBITION turned out to be 48.5%. For `Cc1oc(-c2nc(C#N)c(NC(C)C)o2)cc1S(=O)(=O)N1CCCCC1`, the INHIBITION worked out at 60.1%.

Turning to `CC1CCCN(C(=O)c2ccc(-c3ccco3)o2)C1` (configuration not stated), the INHIBITION is listed as -22.2%.

On to `CCS(=O)(=O)CCSc1ccc(Br)cc1`, for which the INHIBITION stood at -59.8%. On to `Cc1nc(C)n(CC2CN(Cc3ccc4c(c3)OCCO4)CCO2)n1` (configuration not stated), for which the INHIBITION worked out at 1.78%. `CCOC(=O)C1CCN(C(=O)CN2CCCC2c2ccsc2)CC1` (configuration not stated): the INHIBITION was 54.6%. On to `Cc1ccc(C(=O)N2CCCN(Cc3cccs3)CC2)c(=O)[nH]1`, for which the INHIBITION is reported as 17.68%. Turning to `Cc1nn(C)c(N2CCOCC2)c1CNC1COc2ccccc2C1` (configuration not stated), the INHIBITION is reported as 5.03%. In the case of `CS(=O)(=O)NCCN1CCSCC1c1ccc(Cl)cc1` (configuration not stated), the INHIBITION is given as -3.39%. Regarding `COC[C@@H]1CCC[C@@]12CN(C(=O)C1CCOCC1)CCO2`, the INHIBITION turned out to be 33.1%. For the molecule `CN(C)CC1CN(Cc2nc(-c3cccnc3)no2)CCO1` (configuration not stated), the INHIBITION is reported as -50.5%.

For `O=C(c1cccnc1)N(Cc1ccncc1)C1CC1`, the INHIBITION is 14.8%. For `COc1ccc(-n2ncc(C(C)NC3CCSCC3)c2C)cc1` (configuration not stated) the value was 53.8%; for `Cc1cc(CN(C)S(=O)(=O)N2CCCC2c2ccc(C)o2)no1` (configuration not stated), 31.9%; for `CC(NC(=O)Cc1cccs1)(C(N)=O)c1cccc(Cl)c1` (configuration not stated), 60%. For `O=C(NC1CC(F)(F)C1)[C@]12COC[C@H]1CN(Cc1cccnc1)C2` the value was 29.4%. On to `CN(Cc1ccccc1C#N)C1CCN(CCc2ccccn2)CC1`, for which the INHIBITION is -52.5%. For `Cc1nn(C)c(N2CCOCC2)c1CNC1CCc2cc(F)ccc21` (configuration not stated) the value was 6%. For the molecule `Cc1cc(C)n(CC2CCCN2Cc2nc(N)c3ccccc3n2)n1` (configuration not stated), the INHIBITION is reported as 37.9%.

Consider `CS(=O)(=O)c1cncnc1C1CCCNC1` (configuration not stated), for which the INHIBITION was determined as 20.4%. To `O=C(COCCc1ccccc1)N1CCCC(n2cccn2)C1` (configuration not stated) belongs 61.9%; to `CCN(Cc1nc2c(cnn2C)c(=O)[nH]1)c1ccc(F)cc1`, 29.7%. Consider `O=C(c1ccccn1)N1CCC2(CCCN(c3nncs3)C2)C1` (configuration not stated), for which the INHIBITION was found to be 28.5%. Take `Cc1nn(C)c2c(NCCCn3cccn3)ncnc12`: the INHIBITION was -43.4%. To `CN1CCN(C(=O)CCCc2ccccc2)CC(O)(Cn2cccn2)C1` (configuration not stated) belongs 26.65%; to `CCNC(=O)CNCc1c(C(C)C)nn(C)c1N1CCOCC1`, 11.35%; to `COc1cccc(CNC(=O)CCNS(=O)(=O)c2ccc(C)cc2)c1`, -31.3%.

In the case of `Cc1nc(CN2CCCC2Cn2cccn2)nc2ccccc12` (configuration not stated), the INHIBITION stood at 27.6%. In the case of `CC(C)CN1CCN(C(=O)c2ccncc2F)Cc2cccnc21`, the INHIBITION was determined as -18.4%.

Consider `N#Cc1cccc(CN2Cc3nccn3CC(CN3CCCC3)C2)c1` (configuration not stated), for which the INHIBITION is -13%. For the molecule `O=C(c1cccs1)N1CCOCC2(C1)CN(c1ccccc1)C(=O)CO2` (configuration not stated), the INHIBITION is -8.28%. In the case of `COc1ccc(OCC(O)CN2CCN(c3nccs3)CC2)cc1` (configuration not stated), the INHIBITION is given as 8.9%.

Consider `CC(CN1CCOCC1)OC(=O)c1ccccc1Cl` (configuration not stated), for which the INHIBITION is 35.8%. In the case of `Cc1cccnc1C(=O)N1CCCC(Cc2cncc3ccccc23)C1` (configuration not stated), the INHIBITION is -63.5%. For `COc1cc(-c2nccn2CCn2cccn2)cc2c1OCO2`, the INHIBITION is on record as 9.56%. As for `Cc1nc(CNC(=O)N(CCCO)C2CCc3ccccc32)oc1C` (configuration not stated), the INHIBITION came to 21.6%.

Take `COCc1cncc2c1CCN(C(=O)c1cscn1)C2`: the INHIBITION worked out at 21.3%.

For the molecule `CN(C)C(=O)N1CCN(C(=O)c2ccc(Cl)cc2)CC2(CNC(=O)C2)C1` (configuration not stated), the INHIBITION is given as 21.7%. To `O=C1CCCN1Cc1ncn2c1CN(Cc1cccs1)CCC2` belongs 21.8%; to `NC(=O)N1CCCN(C2CCCCc3ccccc32)CC1` (configuration not stated), 13.7%. Regarding `Cc1cc(C(F)(F)F)nn1CCNC(=O)C(C)n1ccnc1C(C)C` (configuration not stated), the INHIBITION is given as 85.5%. Consider `Cc1ccccc1OCC(=O)NCC(c1ccc(N(C)C)cc1)N(C)C` (configuration not stated), for which the INHIBITION is on record as 27.5%. To `CC(C)CSCCCNC(=O)C1CCC1` belongs 52.3%. `NCCc1c(-c2ccc(F)cc2)[nH][nH]c1=O`: the INHIBITION is 39.1%.

Consider `c1ccc(CN2CCc3ncnc(-c4ccoc4)c3CC2)nc1`, for which the INHIBITION is on record as 12.4%.

Turning to `Cc1cccc(NC(=O)c2sccc2C)n1`, the INHIBITION is listed as -52.1%. To `c1cnnc(-c2noc(CCN3CCCO3)n2)c1` belongs -8.51%; to `COc1ccccc1OCCC(=O)NC1CCc2nc(C)cn2C1` (configuration not stated), 34.6%; to `C=C(C)COc1ccc(C(=O)NCC2CC(CC)=NO2)cc1` (configuration not stated), 6.26%. `Cc1n[nH]c2c1C(c1ccc(Br)cc1)SCC(=O)N2` (configuration not stated): the INHIBITION is listed as 61.8%. Take `COCC(=O)NCc1ccc(-c2ccccc2C(=O)O)cn1`: the INHIBITION is -26.7%. For `Cc1nc2c(c(Nc3ccccn3)n1)CN(S(C)(=O)=O)CC2` the value was -10.4%.

For `O=C(CN1C=Nc2ccccc2S1(=O)=O)NCC1CC1`, the INHIBITION stood at 29.2%. For `Cc1ccc(O)c(CN(CCCn2ccnc2)Cc2ccc(C)s2)c1`, the INHIBITION is reported as 79.7%.

For `O=C(Cc1cccnc1)N1CCCC(c2cc(C(F)(F)F)[nH]n2)C1` (configuration not stated), the INHIBITION is listed as 50.8%. In the case of `c1cn(-c2cnc(C3CCNCC3)cn2)cn1`, the INHIBITION was 26.8%. With `CN1CCOC(CNCCOc2ccc(C#N)cc2)C1` (configuration not stated), the INHIBITION amounted to 71.1%.

On to `CC(NC(=O)Cn1ccc(=O)n(C)c1=O)c1cc(F)ccc1F` (configuration not stated), for which the INHIBITION is -35.7%. `CN1CC(=O)N(c2cccnc2)Cc2c(NC3CC3)ncnc21`: the INHIBITION is on record as 41.6%. Turning to `COc1cccc(COCC(=O)N2CCCCCC2)c1`, the INHIBITION is listed as -51.075%.

On to `CN(Cc1cnn(C)c1)C(=O)NCCc1ccc2c(c1)OCCO2`, for which the INHIBITION turned out to be -2.862%. As to `O=S(=O)(c1cncc(F)c1)N1CCSC2(CCCCC2)C1`, the INHIBITION is given as 28.5%. For the molecule `O=C(CCCOc1ccccc1)N1CCCC(n2cncn2)C1` (configuration not stated), the INHIBITION came out at 14.133%. With `O=C(CCN1C(=O)CCC1=O)Nc1ccc(Oc2ccc(Cl)cc2)nc1`, the INHIBITION is recorded as 51.1%. Take `O=C(c1ccccn1)N1C[C@H]2CC[C@@H](C1)N(C(=O)CCN1CCCC1)C2`: the INHIBITION is 50.3%. Consider `Cc1ccoc1C(=O)N1C[C@@H](OCC2CCOCC2)[C@H]2OCCC[C@H]21`, for which the INHIBITION is 57.1%.

Turning to `Cc1cnc(CN2CCN(c3ccnc(-c4ccccc4)n3)CC2)cn1`, the INHIBITION came to 47.2%.

For `CN(C)CCN1CCCC12CCN(C(=O)c1cccn1C)CC2`, the INHIBITION was 20.5%. Consider `Cn1cnnc1S(=O)(=O)C1CCN(S(=O)(=O)c2ccc(F)c(Cl)c2)CC1`, for which the INHIBITION is reported as 81.9%. Regarding `Fc1cccc(CN2CCC3(CCCN3c3ncccn3)CC2)c1`, the INHIBITION is reported as 42.4%. With `CC(C)CN1CC[C@@H]2[C@@H]1CCN2S(=O)(=O)c1cccs1`, the INHIBITION stood at 1.34%. Turning to `Cc1noc(C)c1CCC(=O)N1CCN(Cc2cscn2)CC1`, the INHIBITION came out at 1.7%. Turning to `Cc1nn(C)c(N(C)C)c1CNCc1cccc(CN(C)C)c1`, the INHIBITION is -72.2%. For `Cn1cc(NS(=O)(=O)CCOc2ccc(F)cc2)cn1` the value was -15.29%; for `COc1ccc(F)cc1NC(=O)NCC1(C)COC1`, 25.25%. For `Cc1noc(CN(Cc2cccs2)C2CCS(=O)(=O)C2)n1` (configuration not stated) the value was 49.8%. With `CCCc1nc(C)c(C(=O)NCCn2ccnc2)s1`, the INHIBITION came to 51%.

With `COc1ccc(CC(=O)Nc2ccc3ncn(C(C)C)c(=O)c3c2)cc1`, the INHIBITION is listed as 21.2%. For `Cc1noc(C)c1CN1CCN(c2ccnc(-c3ccccc3)n2)CC1` the value was 62.5%; for `CC(C)NC(=O)N1CCCC2(CCN(c3ccsc3)C2=O)C1` (configuration not stated), -4.82%.

Take `Cc1noc(NS(=O)(=O)c2ccc(Cl)s2)c1C`: the INHIBITION is on record as 44.7%. As for `CC(=O)N1CCc2c(nc(-c3cccnc3)nc2N(C)CC(O)CO)C1` (configuration not stated), the INHIBITION is recorded as -31.4%. For the molecule `CCC(C)N(Cc1c[nH]c(C)n1)Cc1ccccc1Cl` (configuration not stated), the INHIBITION is reported as 41%. `COCC1CN(c2ccncn2)Cc2cnn(CC3CCCC3)c21` (configuration not stated): the INHIBITION was 19.5%. In the case of `Cc1ccc2c(c1)c(C)cc(=O)n2CCCN`, the INHIBITION is -17%.

As for `COc1ccccc1CNC(=O)C1=NN(c2ccc(C)cc2)C(=O)CN1`, the INHIBITION is given as 18.1%. Take `CC1(C(=O)N2CCOCC2)CN(Cc2ccccc2F)CCO1` (configuration not stated): the INHIBITION was 25.6%. `O=C(c1cc(C2CCCN(Cc3ccccn3)C2)no1)N1CCCC1` (configuration not stated): the INHIBITION is 7.52%. As to `CCC(=O)N1CCC(c2ncc3c(n2)CCNC3)CC1`, the INHIBITION is on record as 37.6%. As to `CCn1cnnc1CNC(=O)N1CCN(c2nc(C)c(C)s2)CC1`, the INHIBITION is recorded as 60.5%. Regarding `CC(C)CNC(=O)c1cc(C2CC2)nc2onc(C3CCNCC3)c12`, the INHIBITION turned out to be 13.5%. To `Cn1nc(C2CC2)cc1C(=O)N1CCC(c2nnsc2S(C)(=O)=O)CC1` belongs 18.14%.

Values taken from ChEMBL document CHEMBL4513216, “Probing the Open Global Health Chemical Diversity Library for Multistage-Active Starting Points for Next-Generation Antimalarials” (ACS Infect Dis, 2020).
